This note sets out measurements from PubChem BioAssay (EPA / NIEHS).

Broadly, the AC50 is the concentration at which the activity in the assay is half-maximal.

The nature of assay [1]: CCTE_Shafer_MEA_dev_mutual_information_norm: CCTE's Neural Network Formation Assay for Mutual Information Normalization, Shafer Lab (AID 2284091).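 As to AC50: mutual information between electrodes summarised as area under curve across four recording days; potency is for a decrease in mutual information relative to DMSO.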 In short, it runs like this: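 Rat cortical cultures, 48-well MEA, continuous exposure DIV 0–12 with full media/compound change DIV 5 and 9. Readout: inter-electrode mutual information, AxIS adaptive spike detection; AUC across DIV 5/7/9/12 recordings; DMSO baseline, negative fitting direction.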

Assay [2] in a line: CCTE_Shafer_MEA_dev_correlation_coefficient_mean: CCTE's Neural Network Formation Assay for Mean Correlation Coefficient, Shafer Lab (AID 2284093).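 As to AC50: well mean pairwise spike train correlation integrated as AUC over recording days 5 to 12; potency fitted for loss of correlation relative to DMSO vehicle wells.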 In outline: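 Extracellular firing from rat cortical networks on 48-well MEAs, DMSO-referenced, negative fitting direction. Compound present from plating to DIV12; mean pairwise correlation per well integrated over DIV5–12 recordings by trapezoidal AUC.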

A short description of assay [3]: CCTE_Shafer_MEA_acute_LDH: CCTE's Lactate Dehydrogenase Assay for Cytotoxicity in the Neural Acute Assay, Shafer Lab (AID 2284086; active = hit-call score of the fitted dose curve at least 0.9, where 1 is the maximum;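 also: active means LDH release rises above DMSO vehicle level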). In short, it runs like this:
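Medium from rat cortical neuron MEA cultures sampled right after the 40 min compound-exposure recording; released LDH measured by absorbance at 490 nm. Analyzed as signal gain relative to DMSO.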

Assay [4] can be described thus: IUF_NPC1b_proliferation_BrdU_72hr: Leibniz Research Institute for Environmental Medicine (IUF) 72-hour Neural Progenitor Cell Bromodeoxyuridine (BrdU) Proliferation Assay (NPC1b) (AID 2284207). In outline:
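hNPC spheres (primary, GW 16-19 fetal cortex), single sphere/well, EGF+FGF medium; 72 h compound, no renewal; BrdU pulse last 16 h; luminescent ELISA; activity vs DMSO baseline; growth-factor withdrawal as positive control.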

Assay [5] can be described thus: IUF_NPC1a_proliferation_area_72hr: Leibniz Research Institute for Environmental Medicine (IUF) 72-hour Neural Progenitor Cell Proliferation Area Assay (NPC1a) (AID 2284208). In outline: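 Proliferation is scored as sphere area gain in primary human fetal neural progenitors treated for 72 h in EGF/FGF-containing medium. Viability, LDH and BrdU readouts come from the same wells.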

A short description of assay [6]: IUF_NPC1_viability_72hr: Viability Assessment at 72 hours in the Leibniz Research Institute for Environmental Medicine (IUF) Neural Progenitor Cell Proliferation Assay (NPC1) (AID 2284209). In outline: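 Single spheres (0.25-0.35 mm) of human fetal cortex-derived neural progenitor cells were grown in proliferation medium with EGF and FGF at 37C and 5% CO2. They were exposed for 72 h without renewal, and viability was read by alamar blue resorufin fluorescence.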

Assay [7] can be described thus: CCTE_Mundy_HCI_Cortical_Synap_Neur_Matur_NeuriteSpotCountPerNeuriteLength: CCTE's Synaptogenesis and Neurite Maturation Assay in rat cortical cells for Neurite Spot Count per Neurite Length, Mundy Lab (AID 2284210). In short, it runs like this:
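Rat primary cortical cultures, glia arrested with AraC at DIV 5, were dosed with media change at DIV 7 and fixed at DIV 12. Synaptophysin puncta per MAP2-labelled neurite length were quantified by high-content imaging versus DMSO.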

Assay [8] in a line: CCTE_Mundy_HCI_Cortical_Synap_Neur_Matur_BPCount: CCTE's Synaptogenesis and Neurite Maturation Assay in rat cortical cells for Branch Point Count, Mundy Lab (AID 2284211). In short, it runs like this: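 Rat primary cortical cultures, AraC added DIV 5; chemicals dosed DIV 7 through DIV 12. Fixed cells stained for MAP2, synaptophysin and Hoechst; neurite branch points counted by automated high-content imaging, fitted relative to DMSO.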

A short description of assay [9]: CCTE_Mundy_HCI_Cortical_NOG_NeuriteCount: CCTE's Neurite Outgrowth Assay in rat cortical cells for Neurite Count, Mundy Lab (AID 2284212).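 Also: cells fixed about two days after chemical exposure began.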 In outline:
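Neurite number per cell from high-content imaging of betaIII-tubulin immunostaining, with Hoechst nuclear counterstain.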

Assay [10] is described as follows: CCTE_Mundy_HCI_Cortical_NOG_NeuriteLength: CCTE's Neurite Outgrowth Assay in rat cortical cells for Neurite Length, Mundy Lab (AID 2284213). In outline:
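Neurite length was read by high-content imaging of βIII-tubulin-labelled neurites in rat primary cortical cultures. Activity was fitted relative to DMSO.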

The nature of assay [11]: CCTE_Mundy_HCI_Cortical_Synap_Neur_Matur_NeuriteLength: CCTE's Synaptogenesis and Neurite Maturation Assay in rat cortical cells for Neurite Length, Mundy Lab (AID 2284214). In short, it runs like this:
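Rat primary cortical cultures, AraC added DIV 5, dosed DIV 7 through DIV 12 […]. Fixed, MAP2/synaptophysin immunostained with Hoechst; neurite length by high-content imaging, fitted in positive direction versus DMSO.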

A short description of assay [12]: CCTE_Mundy_HCI_Cortical_Synap_Neur_Matur_NeuriteSpotCountPerNeuron: CCTE's Synaptogenesis and Neurite Maturation Assay in rat cortical cells for Neurite Spot Count per Neuron Count, Mundy Lab (AID 2284215). In short, it runs like this: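 Synapse density is scored as synaptophysin spots along neurites per neuron in fixed rat cortical neurons, measured at DIV 12 after chemical dosing at DIV 7. DMSO is the negative control and activity baseline.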

The nature of assay [13]: CCTE_Mundy_HCI_Cortical_Synap_Neur_Matur_SynapseCount: CCTE's Synaptogenesis and Neurite Maturation Assay in rat cortical cells for Synapse Count, Mundy Lab (AID 2284218). In short, it runs like this:
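Rat primary cortical cultures, AraC at DIV 5, chemical dosing DIV 7 to DIV 12 (288.33 h). Fixed cells stained for MAP2, synaptophysin and Hoechst; synapses per neuron counted by high-content imaging, loss of signal versus DMSO.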

A short description of assay [14]: CCTE_Mundy_HCI_Cortical_Synap_Neur_Matur_NeuriteCount: CCTE's Synaptogenesis and Neurite Maturation Assay in rat cortical cells for Neurite Count, Mundy Lab (AID 2284222).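 Also: exposure from day 7 to day 12 in vitro with readout at day 12.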 In outline: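 In this multiplexed morphology readout, rat primary cortical neurons are fixed at DIV 12 following dosing at DIV 7 and stained for MAP2, synaptophysin and nuclei. High-content image analysis yields neurite count.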

Assay [15] is described as follows: CCTE_Mundy_HCI_Cortical_Synap_Neur_Matur_CellBodySpotCount: CCTE's Synaptogenesis and Neurite Maturation Assay in rat cortical cells for Cell Body Spot Count, Mundy Lab (AID 2284223). In outline:
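Synapse number at neuronal cell bodies was quantified as synaptophysin puncta per neuron in rat cortical cultures exposed from DIV 7 to DIV 12. Values were normalised to DMSO.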

Assay [16] in a line: TAMU_PeakParms_SingleDonor1434_Chronotropy: Texas A&M University (TAMU) 1.5-hr Human Induced Pluripotent Stem Cell (iPSC)-derived Cardiomyocytes Calcium (Ca+2) Flux Assay for Cardiotoxicity: Chronotropy (changes in peak frequency) (AID 2284217). The following applies: actives raise or lower the signal. In outline:
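Using fluorescent Ca2+ flux, average beats per second are measured in human iPSC-derived cardiomyocytes treated 90 min (0.5% DMSO vehicle, 0.2–100 uM). Non-beating data points are removed; activity is modeled in both directions relative to DMSO controls.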

A short description of assay [17]: CCTE_Mundy_HCI_hN2_NOG_NeuriteCount: CCTE's Neurite Outgrowth Assay in human hN2 cells for Neurite Count, Mundy Lab (AID 2284219; active = hit-call score of the fitted dose curve at least 0.9, where 1 is the maximum). In outline: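 In this morphology assay, hNP1-derived neurons received test chemical 2 h post-plating and were fixed two days later in warm paraformaldehyde/sucrose containing Hoechst 33342. Neurites, labelled by rabbit anti-βIII-tubulin (1:800) and Alexa Fluor-488 (1:500), were counted automatically.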

Assay [18] is described as follows: CCTE_Mundy_HCI_hN2_NOG_NeuriteLength: CCTE's Neurite Outgrowth Assay in human hN2 cells for Neurite Length, Mundy Lab (AID 2284220; active = hit-call score of the fitted dose curve at least 0.9, where 1 is the maximum). In short, it runs like this: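 Using βIII-tubulin immunofluorescence and Hoechst nuclear counterstain, this component quantifies neurite length in hNP1-derived neurons.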
Assay [19] can be described thus: CCTE_Mundy_HCI_hN2_NOG_NeuronCount: CCTE's Neurite Outgrowth Assay in human hN2 cells for Neuron Count, Mundy Lab (AID 2284221; active = hit-call score of the fitted dose curve at least 0.9, where 1 is the maximum). In outline:
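Read-out is the number of betaIII-tubulin-positive neurons imaged by automated high-content analysis, with DMSO as negative control.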

Assay [20] can be described thus: CCTE_Mundy_HCI_hNP1_Pro_ResponderAvgInten: CCTE's Proliferation Assay in human neuroprogenitor cells, Mundy Lab (AID 2284224; active = hit-call score of the fitted dose curve at least 0.9, where 1 is the maximum;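 also: human neural progenitor cells hNP1 derived from WA09 embryonic stem cells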). In outline:
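Human neuroprogenitors (hNP1, WA09 lineage) receive test chemical after 40 to 44 hours of attachment. A four-hour BrdU pulse begins twenty hours later, followed by fixation and high content imaging; signal is referenced to DMSO controls.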

Results filed as inconclusive are left out. The source holds several records for some structures; these can differ, active in one and inactive in another. The source made the active and inactive calls. The calls were made as follows, unless noted: active = hit-call score of the fitted dose curve at least 0.9, where 1 is the maximum; inactive = score below 0.9.

Regarding `Cc1cc(=O)[nH]c(=S)[nH]1`, the call in assay [1] and in assay [2] was inactive.

For `COc1ccc2c(c1)c(CC(=O)O)c(C)n2C(=O)c1ccc(Cl)cc1`, the outcome in assay [3] was inactive.

On to `OC[C@@H](O)[C@@H](O)[C@H](O)[C@H](O)CO`, for which the molecule was classed as inactive in assay [1], in [2], in assay [4], in assay [5], in assay [6] and in assay [7]. In addition, the molecule was classed as inactive in [8], in assay [9], in assay [10], in [11], in [12] and in [14]. Also, in [15], the molecule was classed as inactive. Also, the AC50 in assay [13] is 64.8 nM (active).

With `C=CCc1ccc(O)c(OC)c1`, the result in [3], in assay [1] and in [2] was inactive.

As for `CCCCCCCCCCO`, the call in assay [3] was inactive.

Take `CCCc1cc(=O)[nH]c(=S)[nH]1`: the molecule was classed as inactive in assay [3], in [1], in [2], in [7], in [10] and in assay [11]. The call in assay [12], in [16], in assay [13], in assay [17], in assay [18] and in [19] was inactive. Besides, the result in assay [15] was inactive. In addition, in assay [2], the AC50 was 23900 nM (active).

On to `CCOC(=O)C(C)(C)Oc1ccc(Cl)cc1`, for which the molecule was called inactive in assay [3].

For the molecule `CNCc1cc(F)ccc1Oc1ccc(Cl)c(Cl)c1`, the molecule was called inactive in [3].

As for `C[Si]1(C)O[Si](C)(C)O[Si](C)(C)O[Si](C)(C)O1`, the outcome in [3], in assay [1], in assay [2], in [4], in assay [5] and in [6] was inactive. Further, the call in [7], in assay [8], in assay [9], in [10], in assay [11] and in assay [12] was inactive. Besides, the call in assay [13], in [14], in assay [15] and in [20] was inactive.

Regarding `CC(C)c1ccc(C(=O)N=C(N)N)cc1S(C)(=O)=O`, the result in assay [1] and in [2] was inactive.

Consider `CCOc1ccc2c(c1)C(C)=CC(C)(C)N2`, for which the result in assay [16] was inactive.

As to `CC(=O)Oc1ccccc1C(=O)O`, the AC50 in [1] was 15000 nM (active); in [4] it was 725 nM (active). The molecule was classed as inactive in assay [1], in assay [2], in assay [5], in [6], in [7] and in [8]. Also, the outcome in assay [9], in assay [10], in assay [11], in assay [12], in assay [16] and in assay [13] was inactive. Besides, the molecule was classed as inactive in assay [14] and in [15].

With `Nc1ccccc1N`, the molecule was classed as inactive in [3].

For `CN1CCCC1=O`, the call in assay [3] was inactive.

Regarding `NS(=O)(=O)c1cc2c(cc1Cl)NCNS2(=O)=O`, the call in assay [3] was inactive.

Take `Nc1ccc2c(c1)C(=O)c1ccccc1C2=O`: the call in [3] was inactive.

`c1cc(-c2ccncc2)ccn1`: the molecule was called inactive in assay [3].

`COc1ccc(S(=O)(=O)N2C(=O)[C@@](c3ccccc3OC)(N3C[C@H](O)C[C@H]3C(=O)N(C)C)c3cc(Cl)ccc32)c(OC)c1`: the molecule was classed as inactive in assay [3].

As to `CN[C@H]1CC[C@@H](c2ccc(Cl)c(Cl)c2)c2ccc(S(N)(=O)=O)cc21`, the call in assay [3] was inactive.

For `O=c1[nH]cc(F)c(=O)[nH]1`, the AC50 was 756 nM (active) in assay [1], 696 nM (active) in assay [2], 2340 nM (active) in assay [19] and 4620 nM (active) in assay [20]. The molecule was called inactive in [7], in assay [10], in [11], in assay [12], in assay [16] and in [13]. Further, the result in assay [17], in assay [18] and in assay [15] was inactive.

For the molecule `O=C(O)CCCCC(=O)O`, the molecule was classed as inactive in [3] and in assay [16].

On to `FC(F)(F)C(F)(F)C(F)(F)C(F)(F)C(F)(F)C(F)(F)CCI`, for which the result in [1] and in [2] was inactive.

For the molecule `NCC1(Cc2noc(=O)[nH]2)CCCCC1`, in assay [3], the outcome was inactive.

Take `CC(C)(C)c1cc(O)c(C(C)(C)C)cc1O`: the result in [3] was inactive.

Consider `COC(=O)c1ccc(O)cc1`, for which the AC50 in assay [16] is 50000 nM (active).
